About 8,800 targets were measured; listed, in parts, are those with a hit and a random draw of the rest. About 0.5% of all pairs of compound and target were hits.
What was measured:
Assay in all cases: log2 fold change, soluble protein after heating vs DMSO (PISA); higher = thermal stabilisation; K562 lysate, 10 uM; active = over 0.2 and 3.5 SD of the protein, either way, in both replicates (recomputed)
lapatinib = compound: CS(=O)(=O)CCNCc1ccc(-c2ccc3ncnc(Nc4ccc(OCc5cccc(F)c5)c(Cl)c4)c3c2)o1 [lapatinib]
Procedure, shortened: (§1)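 Thermal stability, expressed as log-two fold change relative to solvent controls, is given from duplicates. Crude K562 extract in PBS pH 7.4 with 1 mM MgCl2, at 1 mg/mL protein, was treated with 10 μM compound for 30 min and heated in aliquots for 3 min across 48°C-58°C. After pooling, adjustment to 0.5% NP-40 at 4°C and centrifugation at 21,000xg for 90 min, supernatant protein was measured by TMTpro 16plex LC-MS/MS with channel sums equalised.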

pictilisib = compound: CS(=O)(=O)N1CCN(Cc2cc3nc(-c4cccc5[nH]ncc45)nc(N4CCOCC4)c3s2)CC1 [pictilisib]
Procedure, shortened: as §1

crizotinib = compound: C[C@@H](Oc1cc(-c2cnn(C3CCNCC3)c2)cnc1N)c1c(Cl)ccc(F)c1Cl [crizotinib]
Procedure, shortened: as §1

[1] = compound: C[C@H](C1=CC=C(C=C1)C(=O)NC2=C3C=CNC3=NC=C2)N
Procedure, shortened: as §1

duvelisib = compound: C[C@H](Nc1ncnc2nc[nH]c12)c1cc2cccc(Cl)c2c(=O)n1-c1ccccc1 [duvelisib]
Procedure, shortened: as §1

gandotinib = compound: Cc1cc(Nc2cc(CN3CCOCC3)c3nc(C)c(Cc4ccc(Cl)cc4F)n3n2)n[nH]1 [gandotinib]
Procedure, shortened: as §1

tozasertib = compound: Cc1cc(Nc2cc(N3CCN(C)CC3)nc(Sc3ccc(NC(=O)C4CC4)cc3)n2)n[nH]1 [tozasertib]
Procedure, shortened: as §1

doramapimod = compound: Cc1ccc(-n2nc(C(C)(C)C)cc2NC(=O)Nc2ccc(OCCN3CCOCC3)c3ccccc23)cc1 [doramapimod]
Procedure, shortened: as §1

bafetinib = compound: Cc1ccc(NC(=O)c2ccc(CN3CC[C@H](N(C)C)C3)c(C(F)(F)F)c2)cc1Nc1nccc(-c2cncnc2)n1 [bafetinib]
Procedure, shortened: as §1

[2] = compound: Cc1cccc(CC(=O)N2CCc3c2ccc(-c2cn(C)c4ncnc(N)c24)c3F)n1
Procedure, shortened: as §1

nilotinib = compound: Cc1cn(-c2cc(NC(=O)c3ccc(C)c(Nc4nccc(-c5cccnc5)n4)c3)cc(C(F)(F)F)c2)cn1 [nilotinib]
Procedure, shortened: as §1

[3] = compound: Cc1nc(Nc2n[nH]c3c2CN(C(=O)N[C@H](CN(C)C)c2ccccc2)C3(C)C)c2sccc2n1
Procedure, shortened: as §1

dasatinib = compound: Cc1nc(Nc2ncc(C(=O)Nc3c(C)cccc3Cl)s2)cc(N2CCN(CCO)CC2)n1 [dasatinib]
Procedure, shortened: as §1

[4] = compound: Cc1ncc(-c2ccnc(Nc3ccc(S(C)(=O)=O)cc3)n2)n1C(C)C
Procedure, shortened: as §1

[5] = compound: Cn1cc(-c2ccc3c(c2)CCN3C(=O)Cc2cccc(C(F)(F)F)c2)c2c(N)ncnc21
Procedure, shortened: as §1

quisinostat = compound: Cn1cc(CNCC2CCN(c3ncc(C(=O)NO)cn3)CC2)c2ccccc21 [quisinostat]
Procedure, shortened: as §1

tipifarnib = compound: Cn1cncc1[C@@](N)(c1ccc(Cl)cc1)c1ccc2c(c1)c(-c1cccc(Cl)c1)cc(=O)n2C [tipifarnib]
Procedure, shortened: as §1

[6] = compound: NC(=O)Nc1cc(-c2cccc(F)c2)sc1C(=O)N[C@H]1CCCNC1
Procedure, shortened: as §1

[7] = compound: NC(=O)c1cnc(N[C@@H]2CCCC[C@@H]2N)nc1Nc1cccc(-n2nccn2)c1
Procedure, shortened: as §1

[8] = compound: NC1(c2ccc(-c3nc4ccn5c(=O)[nH]nc5c4cc3-c3ccccc3)cc2)CCC1
Procedure, shortened: as §1

Sequence of UniProt Q96GY0 (Q96GY0 whole entry, looked up): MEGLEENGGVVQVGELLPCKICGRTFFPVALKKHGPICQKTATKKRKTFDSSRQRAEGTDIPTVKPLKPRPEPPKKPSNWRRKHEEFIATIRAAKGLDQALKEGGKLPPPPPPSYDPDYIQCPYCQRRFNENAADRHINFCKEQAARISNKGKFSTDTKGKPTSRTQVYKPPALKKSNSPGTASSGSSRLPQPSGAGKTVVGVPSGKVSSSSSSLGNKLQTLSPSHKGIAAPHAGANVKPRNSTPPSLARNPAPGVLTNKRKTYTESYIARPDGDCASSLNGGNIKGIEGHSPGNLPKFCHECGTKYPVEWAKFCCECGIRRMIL
Sequence of UniProt O75717 (O75717 whole entry, looked up): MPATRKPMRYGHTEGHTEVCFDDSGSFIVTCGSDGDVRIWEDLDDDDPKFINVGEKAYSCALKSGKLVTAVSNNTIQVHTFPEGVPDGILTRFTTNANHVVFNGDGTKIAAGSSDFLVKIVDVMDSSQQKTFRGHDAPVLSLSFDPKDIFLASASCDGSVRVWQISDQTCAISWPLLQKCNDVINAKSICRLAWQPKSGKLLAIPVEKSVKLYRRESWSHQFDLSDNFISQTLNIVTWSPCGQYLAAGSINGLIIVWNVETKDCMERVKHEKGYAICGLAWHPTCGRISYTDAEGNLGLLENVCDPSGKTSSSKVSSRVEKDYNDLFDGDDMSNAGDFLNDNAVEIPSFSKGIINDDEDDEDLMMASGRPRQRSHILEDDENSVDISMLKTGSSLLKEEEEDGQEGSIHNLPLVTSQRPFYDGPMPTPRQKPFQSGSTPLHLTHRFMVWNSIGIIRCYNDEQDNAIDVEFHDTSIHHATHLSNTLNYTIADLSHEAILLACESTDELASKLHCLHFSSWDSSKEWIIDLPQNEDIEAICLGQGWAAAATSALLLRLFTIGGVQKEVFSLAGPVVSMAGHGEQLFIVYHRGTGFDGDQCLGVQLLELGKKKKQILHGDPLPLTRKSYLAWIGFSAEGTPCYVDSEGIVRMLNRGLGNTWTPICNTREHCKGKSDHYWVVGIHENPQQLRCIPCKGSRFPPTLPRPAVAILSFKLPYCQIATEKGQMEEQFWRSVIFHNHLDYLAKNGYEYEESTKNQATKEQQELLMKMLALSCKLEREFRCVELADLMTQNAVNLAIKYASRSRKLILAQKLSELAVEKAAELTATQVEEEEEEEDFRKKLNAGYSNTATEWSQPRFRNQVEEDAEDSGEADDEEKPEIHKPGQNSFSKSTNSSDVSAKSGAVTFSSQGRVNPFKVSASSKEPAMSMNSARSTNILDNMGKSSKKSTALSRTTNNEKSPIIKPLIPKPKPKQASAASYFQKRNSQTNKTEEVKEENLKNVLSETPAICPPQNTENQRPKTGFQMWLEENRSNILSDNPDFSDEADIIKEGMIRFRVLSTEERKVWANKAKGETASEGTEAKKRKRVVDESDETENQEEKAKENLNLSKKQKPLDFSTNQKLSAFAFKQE
Sequence of UniProt Q9Y4E5 (Q9Y4E5 whole entry, looked up): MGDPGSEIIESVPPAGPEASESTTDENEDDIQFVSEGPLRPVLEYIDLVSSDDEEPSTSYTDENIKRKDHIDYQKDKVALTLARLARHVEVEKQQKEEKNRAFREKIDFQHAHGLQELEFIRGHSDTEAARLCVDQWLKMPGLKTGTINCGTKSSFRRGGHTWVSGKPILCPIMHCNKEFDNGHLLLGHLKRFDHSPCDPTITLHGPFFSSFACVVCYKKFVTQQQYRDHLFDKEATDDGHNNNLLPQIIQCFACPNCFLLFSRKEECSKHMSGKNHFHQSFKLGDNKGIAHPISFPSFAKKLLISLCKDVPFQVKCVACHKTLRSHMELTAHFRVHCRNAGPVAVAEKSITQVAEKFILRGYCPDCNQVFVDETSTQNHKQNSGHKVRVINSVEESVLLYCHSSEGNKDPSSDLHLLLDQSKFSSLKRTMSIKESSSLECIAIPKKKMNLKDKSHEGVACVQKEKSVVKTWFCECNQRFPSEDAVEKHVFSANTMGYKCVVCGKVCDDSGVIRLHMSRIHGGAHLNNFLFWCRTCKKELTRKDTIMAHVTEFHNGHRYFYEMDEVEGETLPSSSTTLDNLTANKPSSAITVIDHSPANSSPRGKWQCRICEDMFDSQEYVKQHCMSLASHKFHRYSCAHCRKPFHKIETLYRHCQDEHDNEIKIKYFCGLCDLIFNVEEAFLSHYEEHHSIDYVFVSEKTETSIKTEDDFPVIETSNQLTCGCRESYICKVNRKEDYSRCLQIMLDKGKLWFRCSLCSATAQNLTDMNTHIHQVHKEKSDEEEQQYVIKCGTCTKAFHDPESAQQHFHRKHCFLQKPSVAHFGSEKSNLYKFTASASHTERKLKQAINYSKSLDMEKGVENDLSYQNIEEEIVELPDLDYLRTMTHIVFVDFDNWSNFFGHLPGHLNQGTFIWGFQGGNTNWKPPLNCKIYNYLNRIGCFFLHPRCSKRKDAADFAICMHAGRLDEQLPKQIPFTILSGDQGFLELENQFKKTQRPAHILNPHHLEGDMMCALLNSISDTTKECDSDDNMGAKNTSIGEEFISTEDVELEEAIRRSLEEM
Sequence of UniProt Q9UK41 (Q9UK41 whole entry, looked up): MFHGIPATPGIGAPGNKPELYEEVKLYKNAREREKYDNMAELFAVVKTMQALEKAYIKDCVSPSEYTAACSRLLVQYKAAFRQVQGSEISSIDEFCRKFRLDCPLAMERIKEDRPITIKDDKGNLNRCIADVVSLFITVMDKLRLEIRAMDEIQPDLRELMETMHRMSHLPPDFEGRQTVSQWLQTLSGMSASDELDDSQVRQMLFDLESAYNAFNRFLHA
Sequence of UniProt Q9UNX4 (Q9UNX4 whole entry, looked up): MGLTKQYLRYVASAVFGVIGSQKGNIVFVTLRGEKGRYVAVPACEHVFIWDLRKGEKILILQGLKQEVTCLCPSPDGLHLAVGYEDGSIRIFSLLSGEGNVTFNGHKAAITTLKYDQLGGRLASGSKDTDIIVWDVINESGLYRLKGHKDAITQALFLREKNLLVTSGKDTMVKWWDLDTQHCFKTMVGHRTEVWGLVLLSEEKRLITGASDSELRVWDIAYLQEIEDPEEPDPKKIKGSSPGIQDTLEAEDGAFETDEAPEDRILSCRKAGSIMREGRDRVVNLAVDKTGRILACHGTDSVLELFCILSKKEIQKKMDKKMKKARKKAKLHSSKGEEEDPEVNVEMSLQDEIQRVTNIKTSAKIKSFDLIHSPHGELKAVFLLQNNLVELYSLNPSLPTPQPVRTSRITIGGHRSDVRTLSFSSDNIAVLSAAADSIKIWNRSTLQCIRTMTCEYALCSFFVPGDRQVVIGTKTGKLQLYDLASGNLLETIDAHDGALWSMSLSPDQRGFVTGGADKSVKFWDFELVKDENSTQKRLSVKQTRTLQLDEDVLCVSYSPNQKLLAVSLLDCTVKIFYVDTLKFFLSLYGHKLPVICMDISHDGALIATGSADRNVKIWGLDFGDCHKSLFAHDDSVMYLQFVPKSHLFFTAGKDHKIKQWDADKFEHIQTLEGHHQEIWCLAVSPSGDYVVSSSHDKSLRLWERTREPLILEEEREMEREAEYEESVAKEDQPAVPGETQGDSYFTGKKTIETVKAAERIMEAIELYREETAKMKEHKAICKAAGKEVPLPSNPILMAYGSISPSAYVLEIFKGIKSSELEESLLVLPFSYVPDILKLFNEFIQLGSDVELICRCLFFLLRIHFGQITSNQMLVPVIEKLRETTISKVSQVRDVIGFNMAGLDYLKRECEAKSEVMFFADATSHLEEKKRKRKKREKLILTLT
Sequence of UniProt Q9UBK9 (Q9UBK9 whole entry, looked up): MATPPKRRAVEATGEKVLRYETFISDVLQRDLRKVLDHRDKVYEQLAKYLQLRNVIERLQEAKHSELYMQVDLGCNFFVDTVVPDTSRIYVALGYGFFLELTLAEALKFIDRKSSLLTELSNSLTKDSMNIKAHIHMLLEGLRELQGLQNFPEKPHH
Sequence of UniProt Q5MNZ9 (Q5MNZ9 whole entry, looked up): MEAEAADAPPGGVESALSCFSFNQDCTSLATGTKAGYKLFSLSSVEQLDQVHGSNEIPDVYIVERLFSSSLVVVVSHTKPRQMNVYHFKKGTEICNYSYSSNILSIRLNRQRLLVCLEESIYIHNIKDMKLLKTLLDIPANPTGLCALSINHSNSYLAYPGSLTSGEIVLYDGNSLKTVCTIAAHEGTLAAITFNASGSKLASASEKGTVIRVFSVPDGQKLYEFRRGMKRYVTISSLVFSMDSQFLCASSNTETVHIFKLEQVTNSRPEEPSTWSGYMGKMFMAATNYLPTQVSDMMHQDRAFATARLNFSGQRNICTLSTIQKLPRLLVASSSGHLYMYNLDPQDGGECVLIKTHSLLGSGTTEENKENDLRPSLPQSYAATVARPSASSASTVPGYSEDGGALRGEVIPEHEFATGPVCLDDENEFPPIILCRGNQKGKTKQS
Sequence of UniProt Q9BTA9 (Q9BTA9 whole entry, looked up): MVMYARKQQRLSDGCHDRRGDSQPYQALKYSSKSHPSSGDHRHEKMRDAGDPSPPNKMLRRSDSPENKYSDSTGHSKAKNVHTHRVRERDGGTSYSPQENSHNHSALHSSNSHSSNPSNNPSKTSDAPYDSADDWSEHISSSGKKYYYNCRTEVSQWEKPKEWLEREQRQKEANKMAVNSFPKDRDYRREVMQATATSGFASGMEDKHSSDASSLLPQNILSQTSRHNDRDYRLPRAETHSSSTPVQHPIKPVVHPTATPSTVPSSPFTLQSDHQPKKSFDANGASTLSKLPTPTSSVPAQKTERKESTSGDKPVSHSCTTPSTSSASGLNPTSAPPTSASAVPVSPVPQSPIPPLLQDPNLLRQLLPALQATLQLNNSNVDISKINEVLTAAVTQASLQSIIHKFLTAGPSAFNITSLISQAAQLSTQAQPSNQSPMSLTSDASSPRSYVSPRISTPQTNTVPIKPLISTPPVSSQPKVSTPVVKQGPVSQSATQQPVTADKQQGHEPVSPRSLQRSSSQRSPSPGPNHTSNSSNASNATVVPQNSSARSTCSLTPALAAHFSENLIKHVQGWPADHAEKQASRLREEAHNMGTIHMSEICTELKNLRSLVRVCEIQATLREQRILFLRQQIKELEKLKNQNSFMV

Target	log2 fold change (lapatinib)	log2 fold change (pictilisib)	log2 fold change (crizotinib)	log2 fold change [1]	log2 fold change (duvelisib)	log2 fold change (gandotinib)	log2 fold change (tozasertib)	log2 fold change (doramapimod)	log2 fold change (bafetinib)	log2 fold change [2]	log2 fold change (nilotinib)	log2 fold change [3]	log2 fold change (dasatinib)	log2 fold change [4]	log2 fold change [5]	log2 fold change (quisinostat)	log2 fold change (tipifarnib)	log2 fold change [6]	log2 fold change [7]	log2 fold change [8]
WDR77 (UniProt Q9BQA1)	0.012 (inactive)	0.016 (inactive)	-0.027 (inactive)	0.014 (inactive)	0.119 (inactive)	-0.037 (inactive)	-0.005 (inactive)	0.008 (inactive)	-0.024 (inactive)	-0.047 (inactive)	0.056 (inactive)	0.028 (inactive)	0.093 (inactive)	0 (inactive)	-0.013 (inactive)	0.014 (inactive)	0.048 (inactive)	0.006 (inactive)	-0.008 (inactive)	0.039 (inactive)
WAC (UniProt Q9BTA9)	0.005 (inactive)	-0.04 (inactive)	0.018 (inactive)	0 (inactive)	-0.005 (inactive)	-0.014 (inactive)	0.004 (inactive)	-0.031 (inactive)	-0.057 (inactive)	0.043 (inactive)	-0.012 (inactive)	-0.001 (inactive)	-0.038 (inactive)	-0.019 (inactive)	0.002 (inactive)	-0.029 (inactive)	0 (inactive)	0.019 (inactive)	-0.01 (inactive)	0.004 (inactive)
ZC2HC1A (UniProt Q96GY0)	0.004 (inactive)	0.056 (inactive)	-0.009 (inactive)	-0.082 (inactive)	0 (inactive)	0.053 (inactive)	0.007 (inactive)	-0.021 (inactive)	0.052 (inactive)	0.103 (inactive)	0 (inactive)	0.005 (inactive)	-0.085 (inactive)	0.002 (inactive)	0.1 (inactive)	-0.082 (inactive)	-0.02 (inactive)	-0.014 (inactive)	0.04 (inactive)	-0.092 (inactive)
WDR3 (UniProt Q9UNX4)	-0.012 (inactive)	-0.113 (inactive)	-0.003 (inactive)	-0.054 (inactive)	0.008 (inactive)	-0.022 (inactive)	0.003 (inactive)	0.01 (inactive)	-0.083 (inactive)	0.14 (inactive)	0.055 (inactive)	0.001 (inactive)	-0.069 (inactive)	-0.016 (inactive)	0.027 (inactive)	0.044 (inactive)	-0.003 (inactive)	0.021 (inactive)	0.023 (inactive)	0.009 (inactive)
YME1L1 (UniProt Q96TA2)	-0.025 (inactive)	-0.034 (inactive)	-0.073 (inactive)	0.01 (inactive)	-0.017 (inactive)	-0.112 (inactive)	0.048 (inactive)	-0.023 (inactive)	-0.024 (inactive)	0.055 (inactive)	0.011 (inactive)	-0.06 (inactive)	0 (inactive)	0.026 (inactive)	-0.044 (inactive)	-0.045 (inactive)	-0.019 (inactive)	0.016 (inactive)	0.06 (inactive)	-0.059 (inactive)
VPS28 (UniProt Q9UK41)	0.038 (inactive)	-0.005 (inactive)	0.051 (inactive)	-0.132 (inactive)	-0.032 (inactive)	0.018 (inactive)	-0.03 (inactive)	-0.005 (inactive)	0.034 (inactive)	0.034 (inactive)	-0.031 (inactive)	0.034 (inactive)	0.021 (inactive)	0.004 (inactive)	0.086 (inactive)	0.081 (inactive)	0.029 (inactive)	-0.038 (inactive)	0.012 (inactive)	-0.027 (inactive)
YDJC (UniProt A8MPS7)	-0.003 (inactive)	-0.016 (inactive)	0.022 (inactive)	-0.031 (inactive)	-0.044 (inactive)	0.02 (inactive)	0.022 (inactive)	0.025 (inactive)	-0.017 (inactive)	-0.033 (inactive)	-0.027 (inactive)	0.045 (inactive)	-0.1 (inactive)	-0.044 (inactive)	-0.02 (inactive)	-0.03 (inactive)	-0.045 (inactive)	-0.001 (inactive)	0.021 (inactive)	0.074 (inactive)
WDHD1 (UniProt O75717)	-0.017 (inactive)	-0.025 (inactive)	-0.035 (inactive)	0.077 (inactive)	0.007 (inactive)	-0.082 (inactive)	-0.043 (inactive)	0.011 (inactive)	0.023 (inactive)	-0.037 (inactive)	-0.008 (inactive)	0.026 (inactive)	-0.023 (inactive)	0.012 (inactive)	0.01 (inactive)	-0.029 (inactive)	-0.01 (inactive)	0.008 (inactive)	0.013 (inactive)	0.01 (inactive)
UXT isoform 2 (UniProt Q9UBK9)	-0.018 (inactive)	-0.073 (inactive)	0.003 (inactive)	-0.018 (inactive)	-0.006 (inactive)	0.084 (inactive)	-0.053 (inactive)	0.012 (inactive)	0.089 (inactive)	0.065 (inactive)	0.012 (inactive)	-0.019 (inactive)	0.079 (inactive)	0.019 (inactive)	-0.05 (inactive)	-0.03 (inactive)	-0.015 (inactive)	-0.04 (inactive)	-0.026 (inactive)	-0.036 (inactive)
VPS13C (UniProt Q709C8)	-0.008 (inactive)	0.023 (inactive)	0.003 (inactive)	-0.065 (inactive)	0.021 (inactive)	-0.055 (inactive)	0.052 (inactive)	-0.006 (inactive)	-0.054 (inactive)	0.213 (inactive)	0.138 (inactive)	0.043 (inactive)	-0.011 (inactive)	-0.069 (inactive)	-0.039 (inactive)	-0.034 (inactive)	-0.177 (inactive)	-0.009 (inactive)	-0.028 (inactive)	-0.05 (inactive)
WDR45 isoform 2 (UniProt Q9Y484)	-0.002 (inactive)	-0.011 (inactive)	-0.048 (inactive)	-0.229 (active)	-0.04 (inactive)	-0.051 (inactive)	-0.025 (inactive)	0.054 (inactive)	-0.047 (inactive)	0.179 (inactive)	0.04 (inactive)	-0.01 (inactive)	-0.085 (inactive)	-0.027 (inactive)	0.049 (inactive)	0.06 (inactive)	0.009 (inactive)	0.013 (inactive)	-0.042 (inactive)	-0.028 (inactive)
WRN (UniProt Q14191)	-0.008 (inactive)	0.006 (inactive)	-0.031 (inactive)	-0.042 (inactive)	-0.034 (inactive)	-0.008 (inactive)	0.037 (inactive)	0.02 (inactive)	-0.064 (inactive)	0.073 (inactive)	-0.027 (inactive)	-0.018 (inactive)	-0.108 (inactive)	-0.004 (inactive)	0.022 (inactive)	-0.042 (inactive)	-0.005 (inactive)	0.03 (inactive)	0.089 (inactive)	-0.013 (inactive)
ZNF451 (UniProt Q9Y4E5)	-0.044 (inactive)	-0.054 (inactive)	-0.042 (inactive)	-0.053 (inactive)	0.007 (inactive)	-0.069 (inactive)	-0.045 (inactive)	0.052 (inactive)	-0.074 (inactive)	0.003 (inactive)	0.016 (inactive)	0.013 (inactive)	-0.028 (inactive)	-0.033 (inactive)	0.02 (inactive)	-0.044 (inactive)	-0.049 (inactive)	0.022 (inactive)	0.044 (inactive)	-0.038 (inactive)
WIPI1 (UniProt Q5MNZ9)	-0.021 (inactive)	-0.003 (inactive)	0.058 (inactive)	-0.013 (inactive)	-0.014 (inactive)	0.017 (inactive)	0.039 (inactive)	-0.013 (inactive)	-0.038 (inactive)	-0.038 (inactive)	0.011 (inactive)	-0.198 (inactive)	0.06 (inactive)	0.314 (active)	-0.028 (inactive)	0.013 (inactive)	0.003 (inactive)	-0.011 (inactive)	0.009 (inactive)	0.011 (inactive)
WDR62 isoform 4 (UniProt O43379)	-0.025 (inactive)	0.028 (inactive)	-0.048 (inactive)	-0.021 (inactive)	0.006 (inactive)	-0.032 (inactive)	0.034 (inactive)	0.038 (inactive)	-0.05 (inactive)	0.08 (inactive)	-0.001 (inactive)	0.003 (inactive)	-0.026 (inactive)	0 (inactive)	0.022 (inactive)	-0.103 (inactive)	-0.051 (inactive)	0.031 (inactive)	-0.02 (inactive)	-0.031 (inactive)

— the supplement of paper PMC10849652
